Calls of active or inactive are those of the source. Calls come from the whole dose curve; as a rule, active = well fitted activation curve with a large enough effect; inconclusive = small, poorly fitted or top-dose-only effect; inactive = flat fitted curve, though single readings scatter.

In PubChem BioAssay (NCATS) one finds outcome data, which are given here for 18 compounds.

The assay can be described thus: Confirmation and Secondary Assay for Modulators of Hemoglobin Beta Chain Splicing at IVS2 705 locus (AID 930). The note with it: HeLa EGFP-705 splicing reporter, GFP fluorescence, 48 h; series mostly up to 46.1 µM. From the text: NIH Chemical Genomics Center [NCGC] NIH Molecular Libraries Screening Centers Network [MLSCN] MLSCN Grant: 1 X01 MH080684-01 PI Name: Dr. Ryszard Kole NCGC Assay Overview: Modulation of Alternative Splicing as Therapy Abnormal splicing is associated with a number of diseases, including cancer and genetic diseases such as cystic fibrosis, muscular dystrophy and beta-thalassemia. Alteration of disease associated splicing patterns provides a promising target for treatment. […] Mutations in the second intron of the b-globin gene at positions 654 or 705 are clinically relevant and cause mis-splicing which results in an out of frame gene product. […] EGFP-705 HeLa Cells as screen system. HeLa cell lines were stably transfected with a construct in which the EGFP (enhanced green fluorescent protein) cDNA was interrupted by the second intron of the beta-globin gene (IVS2-705). The ISV2 intron contains mutations which cause mis-splicing of EGFP and premature termination of EGFP which results in a nonfluorescent protein product. […] Expression of the transgene was driven by the CMV promoter. We concluded that a low molecular weight compound, which restored correct splicing of intron 2 would also generate functional EGFP protein, resulting in a fluorescent signal. Thus, the HeLa cells that express the EGFP-705 construct can be used for validation of splice site specificity of compounds identified in primary screening of the ISV2 654 construct.
NCGC Assay Protocol Summary: Confirmatory Screening. Freshly thawed HeLa EGFP-705 cells were seeded in 5 ul of optimem media (Invitrogen) containing 2 % fetal calf serum (Hyclone) and 1x penicillin/streptomycin (Invitrogen) at a concentration of 500 cells per well in 1536-well plates. Cells were incubated overnight at 37C in 5% CO2. The next day, cells were treated with DMSO, 500 nM antisense ISV2 654 PNA control oligo, or library compound and allowed to grow at 37C in 5% CO2 for 2 days. The PNA oligo blocked the mutation site in the intron and allowed proper (wild type) splicing to occur, resulting in full length EGFP expression and also allowed for optimization of the assay parameters. Plates were read in the Acumen Explorer (TTP Labtech) using 488 nm laser excitation and 500-520 nm emission PMT filter in a 1 x 8 uM capture mode. Fluorescnet objects ranging in size from 5 to 250 uM were measured and the total peak GFP intensity for each well was used for data analysis. Keywords: Thalassemia, beta-thalassemia, beta-globin, EGFP, ISV2 654, ISV2 705, SSO, PNA, antisense, splicing, MLSMR, MLSCN, NIH Roadmap, qHTS, NCGC
Consider `CCCC(C)C1(CC)C(=O)N=C(S)NC1=O` (stereo not drawn), for which the outcome was inactive. `CCCCCCCCCCCCCCCC[n+]1ccccc1`: the compound was classed as inactive.

For `CCNc1nc(Cl)nc(NCC)n1`, the outcome was inactive. In the case of `NC(=O)CN1CCCC1=O`, the call was inactive. With `CC(C)[N+](C)(CCC(C(N)=O)(c1ccccc1)c1ccccc1)C(C)C`, the call was inactive. Take `COc1ccc(C(=O)N2CCCC2=O)cc1`: the compound was called inactive. As for `COC(=O)C1=CCCN(C)C1`, the entry is “inactive”; as for `Clc1ccc(C(OCCN2CCCCC2)c2ccccc2)cc1` (stereo not drawn), “inactive”. Turning to `Clc1ccc(CSC(Cn2ccnc2)c2ccc(Cl)cc2Cl)cc1` (stereo not drawn), the compound was called inactive. With `CN(C)C(=O)Oc1cc(OC(=O)N(C)C)cc(C(O)CNC(C)(C)C)c1` (stereo not drawn), the outcome was inactive. Under `Clc1ccc(CO/N=C(\Cn2ccnc2)c2ccc(Cl)cc2Cl)c(Cl)c1` stands “inactive”; under `Cc1ccc(N=CN(C)C=Nc2ccc(C)cc2C)c(C)c1`, “inactive”; under `CC[n+]1c(-c2ccccc2)c2cc(N)ccc2c2ccc(N)cc21`, “inactive”. Take `N#Cc1nn(-c2c(Cl)cc(C(F)(F)F)cc2Cl)c(N)c1S(=O)C(F)(F)F` (stereo not drawn): the compound was called inactive. As to `c1ccc2nc(N3CCNCC3)ccc2c1`, the result was inactive. Consider `CCCCCCCCC(=O)NCc1ccc(O)c(OC)c1`, for which the call was inactive. Consider `CN(C)C(=S)SSC(=S)N(C)C`, for which the outcome was inactive. In the case of `O=C(NC(=O)c1c(F)cccc1F)Nc1cc(Cl)c(OC(F)(F)C(F)C(F)(F)F)cc1Cl` (stereo not drawn), the compound was called inactive.
